Screening data: PubChem BioAssay, National Center for Advancing Translational Sciences (NCATS)
An excerpt weighted towards active compounds, which were near 6.2% of everything screened.
KB-V1 cytotox = KB-V1 MDR subline cytotoxicity; Potency, µM (top dose mostly 46.1 µM), hits mostly cytotoxic; hit rate 3.4% among 400,000; KB-V1 MDR cells viability, CellTiter-Glo, 72 h; AID 1347076; further: nearly all actives have a fitted effect of over 60% in size
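Compound-treated KB-V1 multidrug-resistant cells, 72 h, 37 degrees C; viability by CellTiter-Glo. Fitted qHTS curves give the values.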
ATXN viability = cell viability loss in ATXN counter-screen; S2 cells (HEK-293 line with an ATXN2-luciferase reporter) viability, CellTiter-Fluor protease fluorescence, 24 h; Potency, µM (top dose mostly 56.7 µM), usual class: cytotoxic; hit rate 0.49% among 400,000; AID 651635; further: nearly all actives have a fitted effect of over 40% in size
ATXN2 expr inh = inhibitors of ATXN2 expression; HEK-293 ATXN2-luciferase reporter, luminescence, 24 h; Potency, µM (doses to about 57 µM), actives largely listed as inhibitors; hit rate 0.72% among 360,000; AID 1745845; further: nearly all actives have a fitted effect of over 55% in size
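ATXN2-luciferase reporter cells (luciferase flanked by upstream and downstream ATXN2 gene portions) were treated 24 h at 37 °C with compounds at up to 57 uM. SteadyGlo luminescence gave expression; GF-AFC fluorescence gave viability.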
HT1080-NT tox = kills 2HG-producing HT-1080-NT fibrosarcoma cells; HT-1080-NT fibrosarcoma viability, CellTiter-Glo ATP luminescence, 48 h; hit rate 1.6% among 360,000; Potency, µM (highest dose often 46.1 µM), actives largely listed as cytotoxic;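 further: NT is the 2HG producing partner of a matched IDH1 knockdown line; nearly all actives have a fitted effect of over 55% in size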
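Fibrosarcoma NT cells, 750 per well in 5% FBS RPMI, were exposed to compound for 48 hours. Viability: CellTiter-Glo luminescence.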
KB-3-1 cytotox = kills parental KB-3-1 adenocarcinoma cells | hit rate 1.4% among 400,000 | Potency, µM (titrated, usually from 46.1 µM), most hits filed as cytotoxic | AID 1347075 | KB-3-1 viability, CellTiter-Glo ATP luminescence, 72 h; further: nearly all actives have a fitted effect of over 60% in size
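Using CellTiter-Glo luminescence, growth of non-resistant KB-3-1 adenocarcinoma cells is assessed 72 h after pin-tool compound addition at 37 °C. Normalized responses across the concentration series yield fitted curves.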
HT1080 IDH1KD tx = kills HT-1080 cells with IDH1 knockdown; HT-1080 IDH1 knockdown viability, ATP luminescence, 48 h; AID 686971; Potency, µM (highest dose often 46.1 µM), actives largely listed as cytotoxic; hit rate 2% among 360,000
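Assay cells: HT-1080 with IDH1 knockdown, 750 per well, RPMI/5% FBS. Exposure: 48 h at 37 °C following 2 h pre-incubation. Read: CellTiter-Glo luminescence; fitted concentration-response, curve class assigned.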
Of the large screens only hits and unclear results are named; the others gave an inactive call. The call rests on the fitted dose curve; in most records, active means well fitted curve in the direction sought with a large enough effect; inconclusive means small, poorly fitted or top-dose-only effect, or another doubt; inactive means no such curve, though single readings can be large; an effect the other way counts as inactive or inconclusive.

CCCCCCn1c(N2CCN(c3cccc(Cl)c3)CC2)nc2c1c(=O)[nH]c(=O)n2C	KB-V1 cytotox 16µM, KB-3-1 cytotox inconclusive
Cc1ccc(C(C)(C)C)cc1S(=O)(=O)N1CCC(C(=O)N2CCN(c3ccc(O)cc3)CC2)CC1	KB-V1 cytotox 15µM, ATXN2 expr inh inconclusive, KB-3-1 cytotox inconclusive
Cc1cc2oc(C(=O)Nc3sc4c(c3C(=O)NCc3ccccc3)CCCC4)cc(=O)c2cc1C	none (no result: HT1080-NT tox, HT1080 IDH1KD tx)
CCc1cc(C(=O)Cc2cnn(-c3ccccc3)c2)c(O)cc1O	KB-V1 cytotox 23µM
COc1ccc(C(=O)/C=C/C(=O)N(CC(=O)NCCC(C)C)Cc2cccs2)c(O)c1	KB-V1 cytotox 10µM (no result: ATXN viability, ATXN2 expr inh)
COc1ccccc1N1CCN(C(=O)CCn2cnc3onc(-c4ccc(F)cc4)c3c2=O)CC1	none (no result: HT1080-NT tox, HT1080 IDH1KD tx)
CC1CCC(CN2C(Nc3ccccc3)=NC[C@@H]2Cc2ccccc2)CC1 (some centres undefined)	ATXN viability inconclusive, ATXN2 expr inh 15.8µM, HT1080-NT tox inconclusive
Cc1cccc(C)c1NS(=O)(=O)c1ccc(NC(=O)c2ccc(Cl)c([N+](=O)[O-])c2)cc1	KB-V1 cytotox inconclusive, ATXN viability 25µM, HT1080-NT tox inconclusive, HT1080 IDH1KD tx inconclusive (no result: ATXN2 expr inh)
CCC(C)c1ccc(NC(=O)c2cccnc2)cc1 (centres undefined)	KB-V1 cytotox 20.6µM, HT1080 IDH1KD tx inconclusive
CSC1SCC2C(=O)N(C)C(C(C)C)C(=O)OCC(NC(=O)c3cnc4ccccc4n3)C(=O)NC(C)C(=O)N(C)C1C(=O)N(C)C(C(C)C)C(=O)OCC(NC(=O)c1cnc3ccccc3n1)C(=O)NC(C)C(=O)N2C (centres undefined)	KB-V1 cytotox 1.6µM, ATXN viability inconclusive, HT1080 IDH1KD tx 0.0012µM
Oc1cc(-c2ccncc2)cc2cccnc12	KB-V1 cytotox inconclusive, ATXN2 expr inh 3.5µM, KB-3-1 cytotox 10µM (no result: HT1080-NT tox, HT1080 IDH1KD tx)
CN(C)CCCNC(=O)c1ccc(-c2cc(O)c3ncccc3c2)cc1	KB-V1 cytotox inconclusive, ATXN2 expr inh inconclusive (no result: HT1080-NT tox, HT1080 IDH1KD tx)
Cc1cc(C)cc(Cn2cc(CN3CC(N4CCN(Cc5ccccc5F)CC4)CS3(=O)=O)nn2)c1 (centres undefined)	KB-3-1 cytotox inconclusive
O=c1cc(CSc2ccc(Cl)cc2)nc(-c2ccccn2)[nH]1	KB-3-1 cytotox 13µM (no result: ATXN viability, ATXN2 expr inh)
O=C(CCl)Nc1cc(SCC(O)CO)cc([N+](=O)[O-])c1 (centres undefined)	KB-V1 cytotox inconclusive, ATXN viability 8.9µM, ATXN2 expr inh 4µM, HT1080-NT tox 1.8µM, KB-3-1 cytotox 5.8µM, HT1080 IDH1KD tx 1.6µM
O=C(N/N=C/c1c(O)ccc2ccccc12)Nc1ccccc1	KB-V1 cytotox inconclusive, KB-3-1 cytotox inconclusive (no result: ATXN2 expr inh)
COc1cc(/C=N/Nc2nc(Nc3ccccc3)nc(N3CCCCC3)n2)ccc1OCC(=O)O	ATXN viability inconclusive
Cc1ccc(NC2=CC(=O)CC(c3ccc(Cl)cc3)C2)cc1 (centres undefined)	KB-V1 cytotox inconclusive
O=C1Nc2ccc(C(=O)O)c(O)c2C1=O	ATXN viability inconclusive, KB-3-1 cytotox inconclusive
O=Cc1cccnc1SCc1ccccc1	KB-V1 cytotox 14.6µM, ATXN viability inconclusive, HT1080-NT tox inconclusive, KB-3-1 cytotox inconclusive, HT1080 IDH1KD tx inconclusive
CCCS(=O)(=O)NC(=O)C1(C)CCCN(C(=O)c2sccc2C)C1 (centres undefined)	none
COc1ccc(CNC(=O)c2ccc(S(=O)(=O)N3CC(C)CC(C)C3)cc2)cc1OC (centres undefined)	KB-V1 cytotox 7.3µM
Cc1ccc2c(c1)N(C(=O)N1CCC(C(=O)NCc3ccco3)CC1)CC(C)O2 (centres undefined)	none (no result: ATXN viability, ATXN2 expr inh, HT1080-NT tox, HT1080 IDH1KD tx)
Cc1cccn2c(=O)c(C=O)c(N3CC(C)OC(C)C3)nc12 (centres undefined)	none
CCc1ccc(C(=O)c2cn(CC(=O)Nc3ccc4c(c3)OCCO4)c3ccc(CC)cc3c2=O)cc1	none (no result: HT1080-NT tox, HT1080 IDH1KD tx)
O=C(CCCN1C(=O)c2cccc3cccc(c23)C1=O)N1CCN(c2ccccc2)CC1	none
Cc1ccc(NC(=O)CN2c3cccc4cccc(c34)S2(=O)=O)cc1	KB-V1 cytotox 23µM
